In PubChem BioAssay (NCATS):
Inconclusive results are not listed. Activity calls are given as the source filed them. Calls come from the whole dose curve; as a rule, active = well fitted activation curve with a large enough effect; inconclusive = small, poorly fitted or top-dose-only effect; inactive = no such curve, though single readings can be large or run the other way.

Target: Cellular tumor antigen p53 (Homo sapiens) (UniProt P04637)
Experiment: Primary qHTS for small molecule compounds that upregulate eGFP-tagged delta133p53alpha (in N-terminal) cells. (AID 2060322);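 note: series mostly up to about 56 µM; 0% = DMSO vehicle and 100% = reference activator; nearly all actives have a fitted effect of over 75% in size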
Details: NCI-H358 eGFP-delta133p53alpha fluorescence, 24 h; activation: stronger effect = higher value
In short: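 NCI-H358 cells pre-induced 24 h with 10 ng/ml doxycycline to express N-terminal eGFP-delta133p53alpha, then dosed 24 h at 37C without doxycycline; fixed, Hoechst-stained, GFP intensity by laser scanning cytometry, normalized to DMSO (0%) and 57.5 uM 5-azacytidine (100%).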

Cellular tumor antigen p53 (Homo sapiens), sequence (P04637 whole entry, looked up): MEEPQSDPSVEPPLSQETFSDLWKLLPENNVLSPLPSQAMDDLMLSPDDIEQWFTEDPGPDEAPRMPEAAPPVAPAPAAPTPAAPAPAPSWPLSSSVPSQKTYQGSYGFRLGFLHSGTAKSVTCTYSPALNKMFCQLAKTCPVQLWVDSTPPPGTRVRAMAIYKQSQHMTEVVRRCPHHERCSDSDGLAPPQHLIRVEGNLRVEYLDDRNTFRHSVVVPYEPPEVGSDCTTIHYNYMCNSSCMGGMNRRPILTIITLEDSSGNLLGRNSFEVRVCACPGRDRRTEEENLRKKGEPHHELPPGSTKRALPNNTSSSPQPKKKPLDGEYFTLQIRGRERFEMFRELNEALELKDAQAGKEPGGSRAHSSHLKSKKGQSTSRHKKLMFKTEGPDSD

| Structure (SMILES) | activation |
| --- | --- |
| CCN(CC)CCOc1ccc(C(O)(Cc2ccc(Cl)cc2)c2ccc(C)cc2)cc1 (stereo not given) | -6.69% (inactive) |
| Nc1ccncc1N | 21.8% (inactive) |
| CN[C@@H]1[C@H](O)[C@H](NC)[C@H]2O[C@@]3(O)C(=O)C[C@@H](C)O[C@H]3O[C@@H]2[C@H]1O | 27.7% (inactive) |
| N#Cc1ccc(-c2csc(NN=C3CCCC3)n2)cc1 | -8.94% (inactive) |
| CN1CCc2cccc3c2[C@H]1Cc1ccc(O)c(O)c1-3 | 21.8% (inactive) |
| CCOC(=O)N1CCN([N+]([O-])=NOc2cc(ON=[N+]([O-])N3CCN(C(=O)OCC)CC3)c([N+](=O)[O-])cc2[N+](=O)[O-])CC1 | 5.87% (inactive) |
| CCCCCC1Nc2cc(C(F)(F)F)c(S(N)(=O)=O)cc2S(=O)(=O)N1 (stereo not given) | -4.18% (inactive) |
| CCN(CC)c1ccc(C(=C2C=CC(=[N+](CC)CC)C=C2)c2cc(S(=O)(=O)O)ccc2S(=O)(=O)[O-])cc1 | -8.47% (inactive) |
| Cc1oc(-c2ccccc2)nc1CCC(=O)c1ccc(CC2SC(=O)NC2=O)cc1 (stereo not given) | -3.95% (inactive) |
| Cc1ccc([C@@H]2O[C@H](CO)[C@@H](O)[C@H](O)[C@@H]2O)cc1Cc1ccc(-c2ccc(F)cc2)s1 | -12.3% (inactive) |
| CC(C)=CCC/C(C)=C/CO | -11.9% (inactive) |
| Nc1nc(-c2ccccc2)c(Br)c(=O)[nH]1 | -12.6% (inactive) |
| C[C@H]1O[C@@H](n2cc(F)c(=O)[nH]c2=O)[C@H](O)[C@H]1O | 0.294% (inactive) |
| CC1(C)[C@@H]2CC[C@@]1(C)C(=O)C2 | -0.837% (inactive) |
| COCc1c(C(C)C)nc(C(C)C)c(/C=C/[C@@H](O)C[C@@H](O)CC(=O)O)c1-c1ccc(F)cc1 | 27.7% (inactive) |
| COc1ccc2cc1Oc1cc3c(cc1OC)CC[N+](C)(C)[C@H]3Cc1ccc(cc1)Oc1c(OC)c(OC)cc3c1[C@@H](C2)[N+](C)(C)CC3 | 13% (inactive) |
| CN1CCN(N)CC1 | 0.837% (inactive) |
| O=C(NCN1CCOCC1)c1cnccn1 | -15.3% (inactive) |
| Oc1ccc(CCNCCCCCCNCCc2ccccc2)cc1O | 0% (inactive) |
| CNC1[C@H](O)C(O[C@@H]2C(O)C(O[C@H]3O[C@H]([C@@H](C)NC)CC[C@H]3N)[C@@H](N)C[C@H]2N)OC[C@]1(C)O (stereo not given in full) | -1.3% (inactive) |
| CC=C1NC(=O)[C@H]2CSSCCC=C[C@H](CC(=O)N[C@H](C(C)C)C(=O)N2)OC(=O)[C@H](C(C)C)NC1=O | 27.9% (inactive) |
| Oc1ccccc1-c1nnco1 | -23.2% (inactive) |
| C[N+]1(C)CCC(=C(c2ccccc2)c2ccccc2)CC1 | 28.8% (inactive) |
| C[C@@H]1O[C@@H](OC[C@H]2O[C@@H](Oc3c(-c4ccc(O)c(O)c4)oc4cc(O)cc(O)c4c3=O)[C@H](O)[C@@H](O)[C@@H]2O)[C@H](O)[C@H](O)[C@H]1O | -29.9% (inactive) |
| O[C@@H]1CO[C@H]2[C@@H]1OC[C@@H]2O | -14.2% (inactive) |
